PubChem BioAssay (NCATS)
Results filed as inconclusive are left out. Calls of active or inactive are those of the source. The call rests on the fitted dose curve; in most records, active means well fitted inhibition curve with a large enough effect; inconclusive means small, poorly fitted or top-dose-only effect; inactive means no such curve, though single readings can be large or run the other way.

Experiment: qHTS for Inhibitors of the Aldehyde Dehydrogenase Family (ALDH1A2, ALDH1A3, ALDH2, ALDH3A1) (AID 2061307); further: nearly all actives have a fitted effect of over 50% in size; on Potency: test system not described further here
Details: ALDH inhibition qHTS; series mostly up to 50.3 µM; activity change, negative = inhibition: at the top concentration
On the % scale 0 is the no-effect control and ±100 the full control effect; potency means the concentration at half of the fitted maximal effect.

Activity change, negative = inhibition, inactive:
Cc1c2c(=O)n(-c3ccccc3)[nH]c2cc(=O)n1CCN1CCOCC1 11.6%, O=C(O)c1ccc(-c2ccc3ncnc(NCc4cccs4)c3c2)o1 -23.2%, O=C(NCCN1CCN(c2cccc(Cl)c2)CC1)Nc1ccccc1C(F)(F)F -60.6% [at 34.4 µM], O=C(O)c1cccc(Nc2ncnc3sccc23)c1 0% [at 34.4 µM], CCOc1ccc(-c2nc3scc(-c4ccc(OC)cc4)c3c(=O)[nH]2)cc1OC -18.5% [at 34.4 µM], N[C@H](Cc1cscn1)C(=O)Nc1cccc(-c2nn3c(=O)cc(N4CCNCC4)nc3s2)c1 -36%, Cc1cc(=O)n2[nH]c(NC(=O)c3cccnc3)nc2n1 -5.57%, CS(=O)Cc1cccc(C(=O)Nc2cccc3cccnc23)c1 (stereo not given) -12% [at 34.4 µM], COCCN(CC(=O)Nc1cccc(C)c1C)C(=O)c1cc2c(s1)CCC2 -5.3%, Cn1c(C(=O)Nc2cccc(Cl)c2)cc2c(=O)n(C)c3ccccc3c21 0% [at 34.4 µM], Cc1cccn2c(=O)c(C(=O)NCc3cccc(F)c3)cnc12 -35.4% [at 34.4 µM], N#Cc1cccc(NC(=O)c2cc3c(s2)-c2ccc(Cl)cc2SC3)c1 -43.4% [at 34.4 µM], COc1ccc2c(c1)C(C)(CCN(C)C)C(=O)N2C (stereo not given) 13.2%, COCCn1cc(NC(=O)CSC(C)C)ccc1=O -14.5%, COc1ccc(-c2cc(=O)n(-c3nc(C(=O)O)cs3)[nH]2)cc1 -8.63%, CN1CCN(CC(=O)N2c3ccc(S(=O)(=O)NCCNC(=O)OC(C)(C)C)cc3C(=O)Nc3cccnc32)CC1 -20.5%, CCc1ccc(NC(=O)c2cc3c(=O)n(Cc4cccnc4)ccc3nc2C)cc1 -73.7% [at 34.4 µM], CC(NC(=O)c1c(O)nc2ccccn2c1=O)c1ccccc1 (stereo not given) 0% [at 34.4 µM], CN(C)CCCN1c2ccc([N+](=O)[O-])cc2CCc2cc([N+](=O)[O-])ccc21 -85.5%, C#CCOC(=O)NCCCC[C@H](N)C(=O)O -13%, COc1ccc(-n2c(C)c(C(C)=O)c3cc(OC)ccc32)cc1 1.19% [at 34.4 µM], c1ccc(CCN(Cc2ccccc2)C2CCN(c3ccccc3)CC2)cc1 -12.4%, CCN1CCN(C2c3ccccc3-c3ccc(Br)cc32)CC1 (stereo not given) 34.2%, COc1ccc(NC(=O)Cn2ncc3ccccc3c2=O)cc1S(=O)(=O)N1CCOCC1 -4.56%

Potency, active:
Cc1c(P(=S)(c2ccccc2)c2ccccc2)[n+]2ccccc2n1C/C=C/c1cccc(Br)c1 3.16 µM, Clc1ccc(Cn2cnc3ccccc32)cc1 14.1 µM, Cc1c(P(=S)(c2ccccc2)c2ccccc2)[n+]2ccccc2n1C/C=C/c1ccc(C(F)(F)F)cc1 7.94 µM, Nc1nc(NCc2ccccc2)c2ccccc2n1 10 µM, O=C1C=CC(=O)N1c1cccc(Br)c1 0.0896 µM, O=C(NC1CCCC1)c1csc(N2CCN(c3cccc(Cl)c3)CC2)n1 3.16 µM, O=[N+]([O-])c1ccc(NC(=S)N=Nc2c(O)[nH]c3ccccc23)cc1 7.12 µM, Cc1sc(NC(=O)Cc2ccc3c(c2)OCO3)nc1-c1ccc2c(c1)CCN2C(=O)c1cncn1C 7.94 µM, O=C(N/N=C/c1ccc(Sc2nc3ccccc3s2)o1)c1cccc(F)c1 0.896 µM, COc1ccc(C(=O)O/N=C(\N)c2ccccn2)cc1 0.538 µM, COc1ccccc1Nc1ccc2c(O)cc(S(=O)(=O)O)cc2c1 31.6 µM, Cn1ccc(=Nc2ccc(NC(=O)c3ccc(N=c4ccn(C)c5ccc([N+](=O)[O-])cc45)cc3[N+](=O)[O-])cc2)cc1 5.65 µM, Clc1ccc(-c2noc3ncnc(N4CCCCC4)c23)cc1 11.3 µM, N#Cc1ccsc1NC(=O)c1ccn(-c2ccccc2F)n1 1 µM, O=[N+]([O-])c1ccc(S(=O)(=O)Nc2nc(-c3ccccc3)cs2)cc1 3.57 µM, O=C(N/N=C/c1ccc(Sc2cccc3cccnc23)o1)c1cccc(F)c1 7.12 µM
